Compound activity from PubChem.
Sampled rows, rich in hits. Any-hit rate of the full collection: about 2.4%.
EP2 mod: EP2 receptor (human) modulation; P43116; EP2-expressing cells, cAMP HTRF FRET, PGE2 co-stimulation; induction, % at 25 µM; 260,000 tested, 0.83% active; AID 940;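 active = compounds whose cAMP rise, as percent of the full-agonist control response, exceeds 60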;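 note: rat C6 glioma line stably carrying human EP2 under a CMV promoter; the protocol text gives 20 µM as final concentration; 100% = response of wells given 1 µM PGE2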
Hck Nef HTS: blocks Nef-activated human Hck kinase; 220,000 tested, 0.68% active; Recombinant Hck-YEEI plus Nef, Z-Lyte FRET kinase assay; P08631; AID 463187; inhibition, % at 20 µM;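 active = Hck-Nef kinase inhibition above about 50%, limit read from the data; inactive = inhibition below that limit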;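 note: 0% = DMSO with Hck plus Nef and 100% = Hck alone without Nef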
Target sequence (P08631 whole entry, looked up): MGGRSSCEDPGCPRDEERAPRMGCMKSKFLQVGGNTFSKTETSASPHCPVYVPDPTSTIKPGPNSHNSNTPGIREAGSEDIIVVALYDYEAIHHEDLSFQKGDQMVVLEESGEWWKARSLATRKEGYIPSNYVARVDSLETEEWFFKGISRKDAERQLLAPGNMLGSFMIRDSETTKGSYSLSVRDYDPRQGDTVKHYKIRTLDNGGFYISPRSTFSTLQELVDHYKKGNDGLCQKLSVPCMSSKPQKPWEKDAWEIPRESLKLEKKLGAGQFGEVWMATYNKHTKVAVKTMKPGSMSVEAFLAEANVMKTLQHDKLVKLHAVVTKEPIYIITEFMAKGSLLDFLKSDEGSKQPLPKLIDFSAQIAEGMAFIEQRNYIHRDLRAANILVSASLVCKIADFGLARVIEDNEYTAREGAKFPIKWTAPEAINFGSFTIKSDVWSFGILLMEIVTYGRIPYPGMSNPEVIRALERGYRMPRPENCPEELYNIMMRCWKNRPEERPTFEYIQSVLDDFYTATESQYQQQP
p97 ATPase inh: inhibitors of human p97 ATPase; P55072; recombinant p97 ATPase, Kinase-Glo ATP luminescence, 3 h; inhibition, % at 8 µM; 220,000 tested, 0.42% active; AID 1481; in the data active = inhibition above about 15%;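 note: 0% = DMSO vehicle and 100% = wells lacking enzyme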
EP2 antag: EP2 receptor (human) inhibition; AID 1422; C6 glioma cells expressing human EP2, cAMP TR-FRET; cells stimulated with saturating PGE2; inhibition, % at 25 µM; P43116; 260,000 tested, 0.52% active;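 active = percent inhibition above 40 after rounding to a whole number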;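 note: rat C6 glioma host cells with rolipram phosphodiesterase inhibitor present; the protocol text gives 20 µM as final concentration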
Arbovirus anti: arbovirus infection inhibition. 200,000 tested, 0.37% active. inhibition, % at 10 µM. arbovirus infection cell-based antiviral screen; in the data active = inhibition above about 30%
EP2 cAMP induct: EP2 receptor cAMP induction, counter-screens negative; 1,300 tested, 47% active; shares compounds with EP2 mod; C6 glioma EP2 cells, cAMP HTRF induction; plus low (about EC15) PGE2 agonist; calls only at 20 µM (by protocol);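 active = cAMP induction above 50% in the main assay while under 30% in all four parallel counter assays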;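 note: rat C6 glioma cells stably expressing human EP2 receptor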
* marks the source's active call; other numbers are inactive results; i = inactive; . = no result given; + = active, no number; ! = not confirmed by another sample.

SMILES	EP2 mod	Hck Nef HTS	p97 ATPase inh	EP2 antag	Arbovirus anti	EP2 cAMP induct
CCC(=O)Nc1nnc(C2CCCO2)s1 (stereo unspecified)	-11	.	.	2	.	.
COc1cc(/C=C/C(=O)OCC(=O)Nc2cc(C)c(C)cc2[N+](=O)[O-])ccc1O	-6	4	0	4	.	.
CCC(OC(=O)c1nsc(Cl)c1Cl)C(=O)NCc1ccc(F)cc1 (stereo unspecified)	-5	.	.	21	.	.
Cc1noc(C)c1CSc1ncnc2sc(C)c(C)c12	63*	-1	-2	6	-2	+
S=c1[nH]nc(C23CC4CC(CC(C4)C2)C3)n1Cc1ccco1	73*	0	-1	23	-8	+
COc1ccc(Cn2nnnc2CN2CCC(C)CC2)cc1	-4	.	.	10	.	.
CCN(Cc1ccccc1)C(c1cc2cc(C)cc(C)c2[nH]c1=O)c1nnnn1CCOC (stereo unspecified)	73*!	0	-2	18	-4	i
COc1ccc(-c2c(C(C)=O)c(C)nc3sc4c(c23)NC(c2ccccc2)NC4=O)cc1 (stereo unspecified)	70*	2	-2	10	-3	i
O=c1[nH]c2cc3c(cc2cc1CN(CCO)S(=O)(=O)c1ccc2c(c1)OCCO2)OCCO3	-20	.	.	11	.	.
O=c1oc2c3c4c(cc2c(C(F)(F)F)c1CCN1CCOCC1)CCCN4CCC3	73*	-8	-3	9	10	i
CC1CCN(c2ccccc2NC(=O)c2ccc(C#N)cc2F)CC1	59	-6	1	10	-5	+
Cc1cc(OC(=O)N2CCOCC2)ccc1C(C)C	-8	.	.	9	.	.
CC1Cc2ccccc2N1CC(=O)NC(c1ccccc1)c1ccccc1 (stereo unspecified)	72*	-39	-7	10	-3	+
Cc1ccc(-c2cc(C(F)(F)F)nn2-c2ccc(S(N)(=O)=O)cc2)cc1	66*	.	.	11	.	+
CCCC1CC(C)(C)CCN1c1c[nH]c(=O)[nH]c1=O (stereo unspecified)	-5	.	.	12	.	.
O=C(Nc1nnc(SCC(=O)N2CCCCC2)s1)C1CCCCC1	5	0	1	10	3	.
Cc1ccc(C)c2[nH]c(=O)c(CN(CCc3ccccc3)Cc3nnnn3CC3CCCO3)cc12 (stereo unspecified)	28	.	.	14	.	.
Cc1ccc(-n2c(SCC(N)=O)nc3c(c2=O)C2(CCCC2)Cc2ccccc2-3)cc1	71*	5	-1	13	-33	i
CCOc1cc(C(=O)Nc2nc(C)c(C)s2)cc(OCC)c1OCC	-19	.	.	9	.	.
Cc1cc(Oc2ccccc2F)nc(NCc2ccccc2)n1	66*	1	-2	.	5	+
Cc1cccc(/C=C/c2nc3ccccc3c(=O)n2Cc2ccccc2)c1	69*	2	3	1	-3	+
O=C(Nc1ccc(Cl)cn1)C1CC1	1	-17	-3	3	4	.
O=C(Nc1nc(-c2ccc(Cl)s2)cs1)c1ccncc1	-31	0	-2	18	4	.
Cc1ccc(NC(=O)Cn2sc3nc(C)cc(C)c3c2=O)c(Cl)c1	-27	-145	3	9	.	.
Oc1c(C=C2N=c3ccccc3=N2)sc(=S)n1-c1ccccc1	-9	7	7	3	7	.
SMILES	EP2 mod	Hck Nef HTS	p97 ATPase inh	EP2 antag	Arbovirus anti	EP2 cAMP induct
O=C(OCc1ccc(Cl)cc1)c1ccccc1C(=O)c1ccccc1	70*	0	-2	3	0	+
COc1cc(-c2nc(-c3cccc(C(F)(F)F)c3)no2)cc(OC)c1OC	72*	1	8	7	-1	+
N#Cc1c(C(F)(F)F)cc(-c2ccccc2)[nH]c1=O	1	13	-2	12	22	.
CCn1c(=O)c2c(nc(SCC(=O)N3CCCC3)n2C)n(C)c1=O	-5	.	.	8	.	.
COc1cccc(CNC(=O)Cn2ncc3cccn3c2=O)c1	29	.	.	.	.	.
CSc1nsc(/C=C/Nc2ccc(C(=O)O)cc2)c1C#N	-23	21	-2	8	6	.
O=C(Nc1cc(C(F)(F)F)ccc1-n1cncn1)c1ccc(-c2ccccc2)cc1	66*	2	0	6	2	+
Fc1ccc(Oc2nc(-c3ccccc3)nnc2C(F)(F)F)cc1	69*	-1	5	11	-7	+
CC(C)(Oc1ccc(Cl)cc1)C(=O)N(Cc1ccccc1)c1ccccn1	68*	0	-2	7	-4	+
S=c1[nH]cc(-c2ccccc2)n1-c1ccccc1	75*	1	2	11	10	i
COc1ccccc1C(=O)NC(=S)Nc1cc(C(=O)O)ccc1C	72*	23	2	12	7	+
O=C(c1ccccc1NS(=O)(=O)c1ccc2ccccc2c1)N1CCCC1	12	.	.	7	.	.
COc1ccc(OC(=O)c2cccc([N+](=O)[O-])c2)c(C(=O)/C=C/c2cccs2)c1	77*	-2	5	11	-4	i
CCOP(=O)(OCC)c1nc(-c2cccc3ccccc23)oc1NCc1ccccc1	77*	3	-1	2	-4	+
CC(=O)Oc1ccc2ccccc2c1C(NC(=O)Cc1ccccc1)c1ccccc1 (stereo unspecified)	65*	-1	-6	3	-28	i
c1ccc2c(c1)OCC(CNCC1COc3ccccc3O1)O2 (stereo unspecified)	-31	.	.	3	.	.
Cc1ccc(S(=O)(=O)N2CCN(S(=O)(=O)c3ccc(C)cc3)C2c2ccccc2)cc1	25	2	-4	5	-3	.
O=c1oc2c3c4c(cc2cc1-c1nc2ccccc2[nH]1)CCCN4CCC3	.	.	.	.	2	.
O=C(c1ccccc1O)N1N=C(c2ccccc2)CC1(O)C(F)(F)F (stereo unspecified)	78*	-6	3	2	-10	i
Cc1ncc(-c2ccncc2)c(C2CCN(C(=O)c3cnn(C(C)C)c3)CC2)n1	-11	.	.	.	.	.
COC(=O)c1cc(Br)c(=O)n(-c2nccs2)c1	65*	0	5	25	-4	i
CCCCc1ccc(-n2c(Cc3cccs3)n[nH]c2=S)cc1	71*	24	-3	9	-7	+
COc1ccccc1NC(=O)c1sc(NC(=O)c2ccccc2F)c(C#N)c1C	-6	.	.	16	.	.
CC(C)C1COC(c2cccn2Cc2ccccc2Cl)=N1 (stereo unspecified)	68*	1	-2	7	9	i
CCc1nn(CC(=O)N(CC)CC)c(=O)c2cc3ccsc3n12	-19	.	.	.	.	.
Cc1cc(C)cc(C(=N)c2ccccc2Cc2cccc3ccccc23)c1	53	.	.	37	.	i
